The panel holds about 83,000 compounds, 20% with a hit somewhere; the sample as a whole holds those more often.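 Results are percent growth after 48 hours of single-concentration exposure. 100 means growth as in untreated cells, lower positive values show inhibition; negative values down to -100 show cell death.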 A number with no mark means an inactive call. Activity calls are given as the source filed them. The calls were made as follows: active = growth percent below 10; inactive = the rest.
Tested on: NCI-H460 lung
Assay: NCI-60 one-dose screen, 48 h (100 = growth as untreated, 0 = no growth, -100 = all killed)
Details: 10 µM unless noted

Compound	growth
N#CC1=C(N)Oc2c(c(N)nn2-c2ccccc2)C1c1ccc(Cl)cc1Cl (stereo not drawn)	106%
C=C(C)[C@@H]1CC[C@]2(C=O)CC[C@]3(C)[C@H](CC[C@@H]4[C@@]5(C)C/C(=C/c6cccnc6)C(=O)C(C)(C)[C@@H]5CC[C@]43C)[C@@H]12	85.7%
C=C(C)[C@@H]1CC[C@]2(C(=O)N3CCN(CC)CC3)CC[C@]3(C)[C@H](CC[C@@H]4[C@@](C)(CCC(=O)N5CCN(CC)CC5)[C@H](C(=C)C)CC[C@]43C)[C@@H]12	25.1%
CCN1CCN(C(=O)[C@]23CCC(C)(C)C[C@H]2C2=CC[C@@H]4[C@@]5(C)CC/C(=N/O)C(C)(C)[C@@H]5CC[C@@]4(C)[C@]2(C)CC3)CC1	72%
N#CC1=C(N)Oc2c(sc3c(F)cccc23)C1c1ccc(Cl)cc1 (stereo not drawn)	13.1%
O=C1c2cccc3cccc(c23)C(=O)N1CC#Cc1ccc2c3c(cccc13)C(=O)N(CCN1CCNCC1)C2=O	73.1%
C=C(C)[C@@H]1CC[C@]2(/C=N/Nc3ccncc3)CC[C@]3(C)[C@H](CC[C@@H]4[C@@]5(C)CCCNC(C)(C)[C@@H]5CC[C@]43C)[C@@H]12	86.6%
Cc1ccnc2c(OCc3ccccc3)cccc12	86.1%
C=CC(=O)N[C@H](Cc1ccc(-c2cc(Cl)cc(Cl)c2)cc1)[C@H](O)[C@@H](O)C(=O)O	94.9%
C=COCCCCCCCCCCCCCCCCCC	107%
COc1cc2ncnc(Nc3ccc(Oc4ccnc(C)c4)c(C)c3)c2cc1NC(=O)CC1CCSS1 (stereo not drawn)	-53.1% (active)
CN1CCN(c2nc(-c3csc(-c4cccs4)n3)cc3ccccc23)CC1	-25.6% (active)
O=C(O[C@@H]1Cc2c(O)cc(O)cc2O[C@@H]1c1cc(O)c(O)c(O)c1)c1cc(O)c2c(c1)OCO2	105%
C/C(Cc1ccc(Cl)cc1)=C(/c1ccc(Cl)cc1)c1ccc(OCCN2CCCC2)cc1	35.9%
Cc1cc(N(CCCNc2ccnc3cc(Cl)ccc23)Cc2ccco2)nc(N2CCOCC2)n1	64.8%
Cc1ccccc1-c1nc(C(Cl)Cl)nc2cc(-c3ccccc3)nn12	81.5%
O=C1/C(=C\C(Cl)=C/c2ccc([N+](=O)[O-])cc2)SC(=S)N1CCc1ccc(O)cc1	0.441% (active)
Brc1ccc2c(c1)c(-c1nc(-c3c[nH]c4ncccc34)cs1)cn2CCCN1CCCCC1	-67.7% (active)
Cn1c(/C(C#N)=C/c2ccc3ccccc3c2)cc2ccccc21	6.27% (active)

Compound	growth
CN(CSc1ccc(Cl)cc1)c1ccc(CSc2ccc(Cl)cc2)cc1	62%
CCNCCCn1c2c(c3ccc([N+](=O)[O-])cc3c1=O)C(=O)c1cc(OC)cnc1-2	-63% (active)
CC1(C)NC2=C(C(Nc3cccnc3)N1)C(c1ccc([N+](=O)[O-])cc1)C(C(=O)c1ccc(N=[N+]=[N-])cc1)O2 (stereo not drawn)	95.4%
COc1ccc(C2C(C#N)=C(N)Oc3c2sc2c(F)cccc32)cc1 (stereo not drawn)	11.6%
COc1cc(-c2cc3ncccc3c3[nH]c(=O)c4cccnc4c23)cc(OC)c1OC	8.58% (active)
CCCCC/C(=C\c1ccccc1)C1OC(C)C(C)O1 (stereo not drawn)	107%
COc1ccc2c(c1)c(-c1nc(-c3c[nH]c4ncccc34)cs1)cn2CCNC(=O)OC(C)(C)C	82.2%
COc1cc(/C=C/c2cc(/C=C/c3ccc(O)c(OC)c3)n(-c3ccccc3)c(=O)n2)ccc1O	91%
CCN1CCN(C(=O)[C@]23CC[C@@H](C)[C@H](C)[C@H]2C2=CC[C@@H]4[C@@]5(C)C/C(=C/c6cccc(OC)c6OC)C(=O)C(C)(C)[C@@H]5CC[C@@]4(C)[C@]2(C)CC3)CC1	20.1%
COc1cc2c(cc1-c1c(C)noc1C)ncc1nc(C3CCCCC3)n([C@@H](C)COC(F)F)c12	53%
CC(=O)OC[C@]12CC[C@@H](/C(C)=N/O)[C@@H]1[C@H]1CC[C@@H]3[C@@]4(C)CCCNC(C)(C)[C@@H]4CC[C@@]3(C)[C@]1(C)CC2	84.5%
Brc1cnc2[nH]cc(-c3nnc(-c4ccccc4)o3)c2c1	80.9%
COc1ccc2[nH]c(-c3ccc(Cl)cc3)cc(=O)c2c1	100%
CCN1CCN(C(=O)[C@]23CCC(C)(C)C[C@@H]2C2=CC[C@@H]4[C@@]5(C)C/C(=C/c6ccncc6)C(=O)C(C)(C)[C@@H]5CC[C@@]4(C)[C@]2(C)CC3)CC1	-64.7% (active)
COc1ccc(/C=C(\C#N)c2cc3ccccc3n2S(C)(=O)=O)cc1	105%
Cc1ccc(S(=O)(=O)Nc2ccc(-c3cc(-c4cccc(F)c4)c(C#N)c(=O)[nH]3)cc2)cc1	98.2%
N#CC1=C(N)Oc2c(c(N)nn2-c2ccccc2)C1c1ccc(Cl)cc1 (stereo not drawn)	103%
C=C(C)[C@@H]1CC[C@]2(CN)CC[C@]3(C)[C@H](CC[C@@H]4[C@@]5(C)CCC(=O)NC(C)(C)[C@@H]5CC[C@]43C)[C@@H]12	90.3%
CC1(C)[C@@H](O)CC[C@]2(C)[C@H]3CC[C@@H]4[C@H]5[C@H](C(=O)/C=C/c6ccc(C(F)(F)F)cc6)CC[C@]5(CO)CC[C@@]4(C)[C@]3(C)CC[C@@H]12	65.4%

From PubChem BioAssay (NCI)
